Rows were chosen to be rich in hits. Some 1.7% of all compounds tested hit in one or more screens of this group.
GSTO1 inh – GSTO1 inhibition, counter-screen for RBBP9 inhibitors; P78417; recombinant GSTO1, activity-based probe fluorescence polarization; inhibition, % at 5.96 µM; actives 1.1% (n = 300,000); AID 1974;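 active means inhibition above the campaign mean inhibition plus 3 SD, cut at about 35% in these data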;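 further: 0% = GSTO1-1 with DMSO and 100% = wells lacking GSTO1-1 enzyme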
LYPLA1 counter – LYPLA1 (human) inhibition in PME1 counter-screen; O75608; recombinant LYPLA1, FP-Rh probe fluorescence polarization; inhibition, % at 5.9 µM; actives 0.16% (n = 320,000); AID 2174;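 active means inhibition above the mean of all tested compounds plus 3 SD, set per campaign, cut at about 14% in these data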;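 further: inhibitors block serine hydrolase probe labeling of LYPLA1 so polarization falls; 0% = enzyme with DMSO and 100% = wells lacking LYPLA1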
EBNA-1 inh – blocks EBNA-1 binding to DNA; inhibition, % at 14.8 µM; EBNA-1 DNA binding, fluorescence polarization; actives 0.34% (n = 300,000); in the data active means inhibition above about 28%
LYPLA2 inh – LYPLA2 (human) inhibition in PME1 counter-screen. O95372. recombinant LYPLA2, FP-Rh probe fluorescence polarization. inhibition, % at 5.9 µM. actives 0.38% (n = 320,000). AID 2177;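 active means inhibition above the screen-wide mean plus 3 SD, limit set per campaign, cut at about 26% in these data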;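 further: 0% = LYPLA2 with DMSO and 100% = wells lacking LYPLA2 enzyme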
PAD4 inh – inhibitors of human PAD4; Q9UM07; recombinant PAD4, RCA probe fluorescence polarization; inhibition, % at 6.36 µM; actives 0.41% (n = 330,000); AID 485272;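 active means percent inhibition above a cutoff equal to the mean of all tested compounds plus 3 SD, cut at about 15% in these data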;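 further: 0% = PAD4 with RCA probe and DMSO and 100% = probe without PAD4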
Target sequence (Q9UM07 whole entry, looked up): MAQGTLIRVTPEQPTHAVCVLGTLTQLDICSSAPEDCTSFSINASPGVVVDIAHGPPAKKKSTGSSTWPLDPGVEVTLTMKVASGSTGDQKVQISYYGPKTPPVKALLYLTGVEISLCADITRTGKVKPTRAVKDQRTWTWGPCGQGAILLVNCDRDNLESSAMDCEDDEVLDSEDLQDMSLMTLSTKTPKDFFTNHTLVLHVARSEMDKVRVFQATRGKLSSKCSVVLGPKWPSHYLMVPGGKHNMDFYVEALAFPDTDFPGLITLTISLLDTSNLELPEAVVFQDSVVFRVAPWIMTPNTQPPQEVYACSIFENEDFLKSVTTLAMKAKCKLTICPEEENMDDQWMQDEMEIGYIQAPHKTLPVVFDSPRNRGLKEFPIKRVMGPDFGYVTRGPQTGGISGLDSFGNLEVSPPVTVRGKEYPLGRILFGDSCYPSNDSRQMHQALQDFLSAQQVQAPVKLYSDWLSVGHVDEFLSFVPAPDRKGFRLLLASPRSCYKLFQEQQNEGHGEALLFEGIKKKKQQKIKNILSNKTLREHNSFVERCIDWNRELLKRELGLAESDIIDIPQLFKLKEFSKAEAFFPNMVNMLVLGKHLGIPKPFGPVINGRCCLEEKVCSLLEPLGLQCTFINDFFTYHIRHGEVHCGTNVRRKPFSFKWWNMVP
ZTA DNA inh – counter-screen for EBNA-1 inhibitors: inhibitors of Epstein-Barr virus ZTA; P03206; ZTA-DNA binding, fluorescence polarization; inhibition, % at 11 µM; actives 0.15% (n = 320,000); in the data active means inhibition above about 33%
LYPLA2 confirm – counter-screen for PME1 inhibitors: confirmation of human LYPLA2 inhibitors | recombinant LYPLA2, FP-Rh probe fluorescence polarization | inhibition, % at 5.9 µM | shares compounds with LYPLA2 inh | AID 2232 | actives 72% (n = 1,100);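 active means mean inhibition across replicates above the hit cutoff set in the primary screen, cut at about 26% in these data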;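 further: blocked labeling of the enzyme by serine hydrolase FP-Rh probe lowers polarization; 0% = enzyme with DMSO and 100% = wells lacking LYPLA2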
LYPLA2 ABPP – inhibitors of human LYPLA2; shares compounds with LYPLA2 inh; rhLYPLA2 in mouse brain proteome, gel ABPP FP-Rh; AID 652029; inhibition, % at 20 µM; actives 30% (n = 150);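 active means inhibition of LYPLA2 enzyme probe labeling above about 50%, limit read from the data; inactive means inhibition below that limit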;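 further: loss of FP-Rh probe labeling of the LYPLA2 gel band measured as band density; 0% = DMSO only control band and 100% = blank gel background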
* hit, by the source's call; / = not tested or not shown.

SMILES | GSTO1 inh | LYPLA1 counter | EBNA-1 inh | LYPLA2 inh | PAD4 inh | ZTA DNA inh | LYPLA2 confirm | others
CSc1cnc2c(=O)n(C)c(=O)[nH]c2n1 | 5 | -2 | -4 | -11 | -3 | 17 | /
O=C(c1cc(-c2cccs2)on1)N1CCN(c2ccc(F)cc2)CC1 | -1 | 6 | -10 | 28* | -2 | 2 | 27*
O=[N+]([O-])c1cccnc1SCc1c(F)cccc1Cl | 3 | 2 | 0 | 32* | -1 | -6 | 38*
COc1ccc(NC(=O)C2CC(=O)N/C(=N/NC(=O)c3ccc(Cl)cc3)S2)cc1 (stereo not drawn) | 4 | 0 | 7 | 7 | 1 | -2 | /
COc1ccccc1CNC(=O)CN(C)S(=O)(=O)c1ccc2c(c1)n(C)c(=O)c(=O)n2C | 2 | 1 | -1 | -7 | 0 | 6 | /
O=[N+]([O-])c1ccc(Sc2ccc(Cl)c(Cl)c2)nc1 | 5 | 3 | 1 | 40* | 2 | 2 | 31*
Cc1cc(C)n(-c2ccc(C(=O)OCC(=O)Nc3ccccc3F)cc2)n1 | / | / | / | / | 0 | / | /
O=S(=O)(/N=C(/c1ccccc1)N1CCOCC1)c1ccc(Br)cc1 | 8 | -3 | -2 | -4 | -5 | -17 | /
CC(=O)c1ccc(OCC(=O)N2CCCC2c2ccc3c(c2)OCCCO3)cc1 (stereo not drawn) | / | / | / | / | 6 | / | /
COc1cc2[nH]c(C(=O)N3CCC(Cc4ccccc4)CC3)cc2c(OC)c1OC | 5 | -3 | -13 | 33* | 2 | 0 | 20
CN1CCN(CCCNC(=O)c2ccc3c(=O)n(CCc4ccccc4)c(=O)[nH]c3c2)CC1 | 1 | -4 | 2 | 29* | -3 | 2 | 1
COc1ccc(-c2ccc(=O)n(Cc3ccc([N+](=O)[O-])cc3)n2)cc1 | -7 | -3 | -8 | 29* | 0 | 4 | 30*
O=C(CCCN1C(=O)c2cccc3cccc(c23)C1=O)N1CCN(c2ccc(F)cc2)CC1 | -8 | 11 | 4 | 54* | -3 | 16 | 50*
O=C(NNc1ccccc1[N+](=O)[O-])Nc1ccccc1 | 3 | 2 | 2 | 28* | 4 | 4 | 17
COCC(COS(N)(=O)=O)C(C)C (stereo not drawn) | 3 | -1 | 9 | 0 | 4 | 19 | /
CCOC(=O)C1=C(C)NC2=C(C1c1ccc([N+](=O)[O-])cc1)S(=O)(=O)c1ccccc12 (stereo not drawn) | 2 | 1 | -5 | 41* | -3 | -14 | 38*
O=C(O)c1cccc(-c2ccc(/C=N/Nc3ccc([N+](=O)[O-])cc3)o2)c1 | 15 | 10 | 4 | 31* | -3 | 7 | 27*
COc1ccccc1Nc1ncc(C(=O)N2CCN(Cc3ccc(OC)c(OC)c3OC)CC2)c2ccccc12 | 3 | 2 | -5 | 46* | -2 | 3 | 24
Cc1ncc([N+](=O)[O-])n1CC(=O)NC1CCCCCC1 | -3 | -4 | 3 | 28* | -3 | -2 | 33*
O=S(=O)(c1ccc(NC(=S)N2CCN(c3ccccc3F)CC2)cc1)N1CCOCC1 | -4 | 0 | -7 | 38* | 4 | 7 | 30*
CC(=O)Nc1cccc(C(=O)OC(C)C(=O)N2CCc3ccccc32)c1 (stereo not drawn) | -5 | 0 | -9 | 28* | -1 | -5 | 28*
O=C(ON=C1CCN(c2ccc([N+](=O)[O-])cc2)CC1)c1ccccc1 | 3 | 4 | -2 | 37* | -1 | -8 | 35*
CCn1nc(C(=O)N2CCN(Cc3nc4ccccc4s3)CC2)c2ccccc2c1=O | / | 0 | / | 4 | 3 | -18 | /
COc1ccc(NC(=O)CN(C)C(=O)c2cc(-c3ccccc3)nc3ccccc23)cc1 | 1 | -6 | -15 | 0 | -5 | 11 | /
O=C(OCc1ccc(Cl)c(Cl)c1)c1ccc[nH]1 | -7 | -4 | -6 | -3 | -6 | -7 | /
SMILES | GSTO1 inh | LYPLA1 counter | EBNA-1 inh | LYPLA2 inh | PAD4 inh | ZTA DNA inh | LYPLA2 confirm | others
CC(=O)c1ccc(N2CCN(C(=O)Nc3ccc(C(C)C)cc3)CC2)cc1 | 0 | 3 | 6 | 48* | 2 | -1 | 42*
O=C(O)CCc1ccc(-c2ccccc2)n1-c1cccc(C(=O)O)c1 | 8 | 7 | 1 | 6 | 1 | -11 | /
Cc1cccnc1NC(=O)CCNC(=O)c1ccccc1Cl | -1 | -3 | -7 | 1 | 3 | -18 | /
COc1cc(N)c(Cl)cc1C(=O)N[C@H]1CCN(CCCOc2ccc(F)cc2)C[C@H]1OC | 4 | 14 | 9 | 27* | 2 | -17 | 31*
Cc1cc(OCC(O)CN2CCCC2)cc(C)c1Cl (stereo not drawn) | 2 | -2 | 4 | 1 | -1 | -3 | /
CC1=C(C(=O)NC2CC(C)(C)Cc3c2cnn3-c2cccc(F)c2)OCCO1 (stereo not drawn) | 6 | 1 | -22 | -7 | -2 | 3 | /
CCN(CC)c1ccc(C=Nc2ccc(C)cc2)c(O)c1 | 2 | 0 | 9 | -1 | 1 | -3 | /
CC(=O)Nc1ccc(S(=O)(=O)NC2CCSc3ccccc32)cc1 (stereo not drawn) | 0 | 3 | 1 | 32* | 4 | -8 | 2
O=c1c2ccccc2[nH]c2ccc(F)cc12 | 0 | -1 | -4 | -3 | -4 | 5 | /
Cc1ccn2c(CNCC3COCCO3)c(C(=O)N3CCCCCC3)nc2c1 (stereo not drawn) | -2 | 6 | -11 | 8 | 3 | -15 | /
CCOc1ccc(S(=O)(=O)NCc2ccc3c(c2)OCO3)cc1 | 4 | -2 | 16 | 0 | -1 | -10 | /
Cc1nc(C(=O)NC2CCCCC2)sc1C1(C)CC(c2cccc([N+](=O)[O-])c2)=NO1 (stereo not drawn) | -10 | -1 | -6 | 50* | -5 | 1 | 60* | LYPLA2 ABPP=45
COc1ccc(N2CCN(C(=O)COC(=O)c3ccc(Cl)nc3)CC2)cc1 | / | 0 | / | 10 | 3 | -20 | /
COc1ccc(NC(=O)Cn2c([N+](=O)[O-])cnc2C)cc1Cl | -1 | -1 | 15 | 24 | -3 | 6 | /
CC(=O)N1N=C(c2ccc(Cl)cc2)CC1c1ccco1 (stereo not drawn) | 14 | 0 | 2 | 5 | 3 | -13 | /
O=C(CCCC(=O)N1CCN(c2ccc([N+](=O)[O-])cc2)CC1)c1ccccc1 | 5 | 9 | -8 | 34* | 5 | -19 | 33*
CCCCC1=CC2=CC(=O)C(C)(OC(=O)c3ccco3)C(=O)C2=CO1 (stereo not drawn) | 21 | 2 | 6 | -2 | 0 | -12 | /
O=C(Cn1cc(C(F)(F)F)ccc1=O)N/N=C/c1ccccc1 | -7 | 4 | 7 | -2 | 3 | -12 | /
COc1ccc(C(=O)c2no[n+]([O-])c2C(=O)c2ccc(OC)cc2)cc1 | 32 | 3 | -9 | 0 | -8 | -10 | /
